The target of the assay is T1, Tyrosyl-tRNA synthetase, putative (Trypanosoma cruzi (strain CL Brener)) (UniProt Q4DSP6).
T1 sequence (whole entry): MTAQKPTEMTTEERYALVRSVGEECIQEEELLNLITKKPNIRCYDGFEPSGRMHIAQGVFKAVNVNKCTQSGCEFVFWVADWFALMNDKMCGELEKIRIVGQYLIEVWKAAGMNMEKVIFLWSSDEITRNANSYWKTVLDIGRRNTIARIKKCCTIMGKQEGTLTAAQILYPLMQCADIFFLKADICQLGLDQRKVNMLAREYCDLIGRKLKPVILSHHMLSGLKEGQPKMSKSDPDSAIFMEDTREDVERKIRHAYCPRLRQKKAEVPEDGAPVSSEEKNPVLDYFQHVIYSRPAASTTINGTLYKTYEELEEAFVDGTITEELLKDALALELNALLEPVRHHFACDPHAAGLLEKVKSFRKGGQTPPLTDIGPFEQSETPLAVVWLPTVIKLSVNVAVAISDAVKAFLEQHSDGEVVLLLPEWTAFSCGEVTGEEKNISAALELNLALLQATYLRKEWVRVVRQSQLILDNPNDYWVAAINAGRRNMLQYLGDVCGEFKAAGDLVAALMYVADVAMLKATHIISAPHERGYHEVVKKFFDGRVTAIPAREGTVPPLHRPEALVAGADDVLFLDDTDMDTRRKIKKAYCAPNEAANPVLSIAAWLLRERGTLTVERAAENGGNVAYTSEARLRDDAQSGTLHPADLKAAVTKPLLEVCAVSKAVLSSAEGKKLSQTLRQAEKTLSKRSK
Put plainly: Trypanosoma cruzi tyrosyl tRNA synthetase (TcYRS) _High Tyrosine SOP. It counts as functional. More on the design: scale not given: in the data most compounds retested in dose-response had high values. The note with it: 30 µM.
Turning to `O=S(=O)(NCCN1CCCCC1Cn1cncn1)c1ccccc1` (stereo not given), the Percent Effect is 1.96%. As for `Cc1cccc(N2CC[C@@H]3CN(Cc4csc(C)n4)CCO[C@@H]3C2)n1`, the Percent Effect was 1.58%. The figure for `CCc1nc(C2CCCN2C(=O)C2=COCC2)no1` (stereo not given) is 4.74%; for `O=C(NCCOc1ccc2c(c1)OCO2)N1CCC1` it is 4.9%; for `COCCN1C(=O)CCC12CCN(C(=O)NC(C)C)CC2` it is 1.93%. To `O=C1CN(Cc2ccc(-c3ccccc3C(=O)O)cc2)CCN1` belongs 1.06%. As to `CC(C)c1cc(C(=O)NCCN2CCCS2(=O)=O)n[nH]1`, the Percent Effect was -4.31%.

Take `Cc1cnc(CN2CCCC(c3cc(C(F)(F)F)[nH]n3)C2)cn1` (stereo not given): the Percent Effect came out at 4.74%. To `COCCOc1cccc(C(=O)N2CCCC(n3cccn3)C2)c1` (stereo not given) belongs 0%; to `Cc1cc(CN(C)C(=O)NCC(C)N2CCc3ccccc32)no1` (stereo not given), 7.84%; to `CCn1cnnc1CNC(=O)N1CCOCC1`, 2.63%. For the molecule `Cn1nc2c(cc1=O)CN(Cc1nnc(C3CC3)o1)CC2`, the Percent Effect is -11%. To `Fc1cnc(N2CCOC3(CCN(Cc4ccsc4)CC3)C2)nc1` belongs 11.1%; to `OCC1CCCCN1c1ccc(-c2nc(-c3ccccc3F)no2)cn1` (stereo not given), -0.532%; to `CCc1cc(C(=O)N2CCC(Nc3ccc(C)nn3)CC2)sc1C`, 5.79%. As for `CC(=O)N1CCCN(CC(C)(O)c2cccc(C(F)(F)F)c2)CC1` (stereo not given), the Percent Effect was determined as 6.86%.

For `CC(C)c1ncncc1C(=O)NCCN1CCCS1(=O)=O`, the Percent Effect came to 1.44%. In the case of `Cn1cc(-c2nc(CN3CCc4c(ncn4C4CC4)C3)cs2)cn1`, the Percent Effect came to 0.98%.

On to `CC(C)n1ccnc1C1CCN(C(=O)c2cc[nH]n2)CC1`, for which the Percent Effect is 7.98%.

For `O=C(C1CCOC1)N1CC[C@@H](O)[C@@H]1Cc1ccccc1` (stereo not given in full), the Percent Effect is -28%.

Turning to `O=C(c1cccnc1)N1CCn2nnc(COc3cccnc3)c2C1`, the Percent Effect was determined as 7.89%. The figure for `Cc1[nH]/c(=N\C(=O)c2csc(NC3CC3)n2)sc1C` is 11.2%. To `O=C(CSc1ccc(F)c(F)c1)NS(=O)(=O)c1ccc2c(c1)OCCO2` belongs -4.31%. On to `O=C(C1CCOCC1)N1CC[C@H]2C[C@@H](c3ccncn3)O[C@@H]2C1`, for which the Percent Effect turned out to be 3.68%. To `Cc1ccc(OCC(=O)NS(=O)(=O)c2c(C)noc2C)cc1C` belongs -5.26%. To `CCn1nc2c(cc1=O)CN(CC(=O)Nc1nc(C)c(C)s1)CC2` belongs 4.9%.

Consider `Cc1[nH]/c(=N\C(=O)c2csc(NCC(C)C)n2)sc1C`, for which the Percent Effect is 5.85%. Take `COCCN1CCCN(C(=O)NC(C)Cn2cccn2)CC1` (stereo not given): the Percent Effect worked out at 5.88%.

With `CC(Nc1cccc(CN2CCOC2=O)c1)C(=O)N1CCNC1=O` (stereo not given), the Percent Effect amounted to 2.39%. The figure for `CCn1ccnc1CN1CCCN(C(=O)c2cccc(C#N)c2)CC1` is 1.44%.

As to `CN(C)CCN1CCCC12CCN(C(=O)c1cccn1C)CC2`, the Percent Effect is -0.526%.

Regarding `O=C(CN1CCCC(c2ccc(C(=O)O)cc2)C1)NC1CC1` (stereo not given), the Percent Effect was 6.92%. To `CN(Cc1noc(C2CC2)n1)C1CCN(Cc2nnc(C3CC3)o2)C1` (stereo not given) belongs 6.86%. The figure for `Cc1occc1C(=O)N1CCC2(CCC(C(=O)NCC3CC3)O2)CC1` (stereo not given) is 11.6%; for `O=C1C(NCc2nnc3n2CCCC3)CCN1c1ccccc1` (stereo not given) it is 3.35%. To `COc1ccccc1OC1CCN(Cc2cnc(N(C)C)nc2)CC1` belongs 3.72%. `Cc1nccn1-c1cccc(C2CCCN(C(=O)c3cc[nH]n3)C2)n1` (stereo not given): the Percent Effect was determined as 1.06%. To `Cc1ccc(CN2CCC(c3nnc(CN4CCCCC4)n3C)CC2)o1` belongs 1.6%.

Turning to `Cc1c(F)cc(C(=O)O)cc1S(=O)(=O)Nc1cccc(C(F)F)c1`, the Percent Effect was -1.44%. The figure for `Cc1noc(C(C)C)c1C(=O)NCCCOC(C)C` is 0.98%.

The record behind these values is ChEMBL document CHEMBL3988442, “University of Dundee, Small-Polar-MMV Screening Library” (2021).
